# Source: PubChem BioAssay (NCATS)
# Inconclusive results are not listed. Active and inactive are the calls of the source. Unless noted, calls follow the shape of the dose curve; as a rule, active = well fitted curve in the direction sought with a large enough effect; inconclusive = small, poorly fitted or top-dose-only effect, or another doubt; inactive = no such curve, though single readings can be large; an effect the other way counts as inactive or inconclusive.
# How the values were obtained:
# [1] = target: Lysosomal acid glucosylceramidase (Homo sapiens) (UniProt P04062); test: Glucocerebrosidase-p2 (AID 348; in the data active = potency below about 10 µM; also: potency is read from the fitted curve at half-maximal effect); conditions: purified GBA, blue fluorogenic substrate, 40 min
# Chain of Lysosomal acid glucosylceramidase (Homo sapiens) (P04062 whole entry, looked up): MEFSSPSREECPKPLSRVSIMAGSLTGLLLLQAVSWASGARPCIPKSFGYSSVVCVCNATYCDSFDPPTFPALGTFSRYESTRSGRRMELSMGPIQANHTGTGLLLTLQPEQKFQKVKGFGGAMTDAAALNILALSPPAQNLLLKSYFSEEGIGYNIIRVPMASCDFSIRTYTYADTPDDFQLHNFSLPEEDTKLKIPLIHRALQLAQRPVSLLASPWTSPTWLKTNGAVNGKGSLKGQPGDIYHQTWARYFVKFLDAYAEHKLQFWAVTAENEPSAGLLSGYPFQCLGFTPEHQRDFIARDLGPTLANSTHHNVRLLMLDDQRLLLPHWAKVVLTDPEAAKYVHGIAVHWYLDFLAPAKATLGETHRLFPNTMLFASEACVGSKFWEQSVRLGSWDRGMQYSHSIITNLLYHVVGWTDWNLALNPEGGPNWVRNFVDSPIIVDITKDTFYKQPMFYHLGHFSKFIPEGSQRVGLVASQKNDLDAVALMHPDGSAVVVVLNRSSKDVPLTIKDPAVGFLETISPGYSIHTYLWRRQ
# Method in brief: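 Normal human glucocerebrosidase (0.2 nM) with blue fluorogenic substrate (80 uM final) in citrate/phosphate pH 5.9 with 10mM sodium taurocholate, 0.01% tween-20; 40 min RT, NaOH/glycine stop; fluorescence Ex 365/Em 440; AC50 from a titration from 0.6 nM upwards.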
# [2] = NFAT Signaling Pathway (AID 444; active = well fitted curve in either direction with a large enough effect, not every such curve was filed as active;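 also: carbachol stimulus at about its EC50 of 1 µM final; % is scaled to controls: 0 for no effect and ±100 for the full control effect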); conditions: Jurkat NFAT-bla M1, carbachol, beta-lactamase ratio, 5 h; at 7.69 µM (top of the series) unless noted
# Method in brief: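 Jurkat cells carrying an NFAT-driven β-lactamase reporter and co-transfected muscarinic M1 receptor were treated with compound plus carbachol (1 uM final, an EC50 level) for 5 h at 37 °C. CCF4 loading followed for 1 h at RT; 460/530 nm ratio gave %activity.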
# [3] = Stat Signaling Pathway (AID 446; active = well fitted curve in either direction with a large enough effect, not every such curve was filed as active;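 also: ME-180 cervical cancer cells given 40 pM IL-6 alongside compound; SIE-controlled beta-lactamase reporter measured as 460/530 nm FRET emission ratio; % is scaled to controls: 0 for no effect and ±100 for the full control effect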); conditions: ME-180 SIE beta-lactamase reporter, IL-6 stimulated, 5 h; at 7.69 µM (top of the series) unless noted
# Method in brief: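 Normalization used AC90 stimulation (300 pM IL-6) and AC90 inhibition (125 nM pan-JAK inhibitor at 40 pM IL-6). The underlying signal is SIE-driven beta-lactamase in ME-180 cells after 5 h IL-6 exposure with compound.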
# [4] = target: Glucocorticoid receptor (Homo sapiens) (UniProt P04150); test: GR-GFP Redistribution (AID 450;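 active = compounds whose dose series gives a full or clear partial fitted curve of increased nuclear translocation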; also: potency is read from the fitted curve at half-maximal effect); conditions: U2OS GR-GFP nuclear translocation, laser cytometry, 2 h
# Chain of Glucocorticoid receptor (Homo sapiens) (P04150 whole entry, looked up, the tested form may be a part): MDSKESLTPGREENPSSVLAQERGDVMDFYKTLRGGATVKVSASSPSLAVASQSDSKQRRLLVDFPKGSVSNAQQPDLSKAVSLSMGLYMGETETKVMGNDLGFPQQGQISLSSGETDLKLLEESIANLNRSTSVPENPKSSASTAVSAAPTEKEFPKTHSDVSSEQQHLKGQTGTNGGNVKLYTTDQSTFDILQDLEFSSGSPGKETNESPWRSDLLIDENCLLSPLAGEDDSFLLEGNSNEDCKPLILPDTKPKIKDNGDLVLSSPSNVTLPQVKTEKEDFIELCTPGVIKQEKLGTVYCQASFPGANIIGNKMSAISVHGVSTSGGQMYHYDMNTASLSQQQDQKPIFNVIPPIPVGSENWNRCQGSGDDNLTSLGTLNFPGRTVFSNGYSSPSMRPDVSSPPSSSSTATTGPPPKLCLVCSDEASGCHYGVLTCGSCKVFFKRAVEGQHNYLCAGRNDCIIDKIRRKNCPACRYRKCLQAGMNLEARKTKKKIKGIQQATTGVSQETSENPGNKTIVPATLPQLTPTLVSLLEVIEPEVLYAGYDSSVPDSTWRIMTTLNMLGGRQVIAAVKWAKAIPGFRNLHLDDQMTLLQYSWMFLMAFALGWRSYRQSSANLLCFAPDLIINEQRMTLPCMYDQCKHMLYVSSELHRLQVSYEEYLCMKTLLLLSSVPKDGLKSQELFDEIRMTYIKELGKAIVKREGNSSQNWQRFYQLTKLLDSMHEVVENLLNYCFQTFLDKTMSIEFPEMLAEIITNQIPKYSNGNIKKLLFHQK
# [5] = target: Glucocorticoid receptor (Homo sapiens) (UniProt P04150); test: GR-EFC Redistribution (AID 451; calls by dose curve; also: potency is read from the fitted curve at half-maximal effect); conditions: CHO-K1 GR-EFC translocation, beta-gal luminescence, 2 h
# Method in brief: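 CHO-K1 cells stably expressing nuclear-localized β-gal enzyme acceptor and GR fused C-terminally to the enzyme donor fragment; ligand-driven nuclear translocation restores β-gal by complementation. Compounds titrated up to 46 uM final, 2 h at 37 °C; luminescence read.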
# [6] = target: Mitogen-activated protein kinase 10 (Mus musculus) (UniProt Q61831); test: JNK3 AlphaScreen Assay (AID 530; active = well fitted curve in either direction with a large enough effect, not every such curve was filed as active;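 also: kinase came from lysate of stimulated human HepG2 cells; signal reports phosphorylation of biotinylated GST-cJun 1-79 at Ser73 with 10 µM ATP; % is scaled to controls: 0 for no effect and ±100 for the full control effect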); conditions: JNK3 lysate, c-Jun phosphorylation; series mostly up to 57.1 µM
# Method in brief: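 Biotinylated GST-cJun(1-79) served as substrate for JNK3 in HepG2 lysates stimulated with IL-1beta and TNF-alpha. ATP was 10 uM final, pH 7.6. Ser73 phosphorylation was quantified by AlphaScreen (680 nm excitation).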
# [7] = qHTS Assay for Lipid Storage Modulators (AID 1519; calls by dose curve); conditions: Drosophila S3 cells, BODIPY lipid droplet/cell ratio, laser cytometry, cells loaded with oleic acid; for activity change, negative = inhibition: at 57.5 µM (top of the series)
# Method in brief: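 Cells seeded at 5,000 per well were treated with compounds over a concentration series and loaded with oleic acid (400 uM, as added). Lipid droplet fluorescence (488 nm excitation, 500-530 nm channel) was read by laser-scanning cytometry and normalized to 20 uM Triacsin C.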
# [8] = target: Dual specificity protein kinase CLK4 (Homo sapiens) (UniProt Q9HAZ1); test: qHTS Assay for Inhibitors of CDC-like Kinase 4 (Kinase-Glo Assay) (AID 1770); conditions: recombinant Clk4, Kinase-Glo ATP depletion luminescence; series mostly up to 66.7 µM; also: nearly all actives have a fitted effect of over 65% in size; also: potency is read from the fitted curve at half-maximal effect
# Chain of Dual specificity protein kinase CLK4 (Homo sapiens) (Q9HAZ1 whole entry, looked up): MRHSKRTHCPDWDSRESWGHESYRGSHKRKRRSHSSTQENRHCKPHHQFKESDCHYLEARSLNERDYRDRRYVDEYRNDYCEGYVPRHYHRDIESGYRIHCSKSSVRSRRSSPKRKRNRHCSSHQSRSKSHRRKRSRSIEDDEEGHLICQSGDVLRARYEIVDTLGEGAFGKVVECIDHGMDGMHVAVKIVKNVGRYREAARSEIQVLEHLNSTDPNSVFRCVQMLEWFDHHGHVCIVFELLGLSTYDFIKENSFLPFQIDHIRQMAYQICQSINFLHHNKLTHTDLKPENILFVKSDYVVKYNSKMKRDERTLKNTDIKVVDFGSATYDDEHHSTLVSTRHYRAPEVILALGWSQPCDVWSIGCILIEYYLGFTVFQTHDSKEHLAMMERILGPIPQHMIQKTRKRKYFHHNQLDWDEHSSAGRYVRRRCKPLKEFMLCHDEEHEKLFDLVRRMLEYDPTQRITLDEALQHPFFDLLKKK
# Method in brief: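 Recombinant human Clk4 (25 nM) phosphorylated RS repeat peptide (100 uM) with 1 uM ATP in Tris pH 7.5/MgCl2/EGTA/DTT/Triton buffer for 4.5 h at room temperature. Residual ATP was quantified by Kinase-Glo luciferase luminescence.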
# [9] = target: Dual specificity protein kinase CLK4 (Homo sapiens) (UniProt Q9HAZ1); test: qHTS Assay for Inhibitors of CDC-like Kinase 4 (ADP-Glo Assay) (AID 1771); conditions: recombinant CLK4, ADP-Glo luminescence; series mostly up to 80 µM; also: nearly all actives have a fitted effect of over 70% in size; also: potency is read from the fitted curve at half-maximal effect
# Method in brief: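 In this ADP-Glo format, 1 uM ATP and 100 uM RS peptide served as substrates for 25 nM Clk4 in Mg2+/EGTA/DTT/Triton buffer; reactions ran 1 hr at room temperature before luminescent ADP quantification.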
# [10] = target: Ubiquitin carboxyl-terminal hydrolase 1 (Homo sapiens) (UniProt O94782); test: Inhibitors of USP1/UAF1: Pilot qHTS (AID 504865); conditions: purified USP1/UAF1, Ub-rhodamine cleavage fluorescence; series mostly up to 54.9 µM;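 also: rhodamine fluorescence freed from ubiquitin-rhodamine substrate followed over time; top concentration of the series differs between compounds; % is scaled to controls: 0 for no effect and ±100 for the full control effect; nearly all actives have a fitted effect of over 35% in size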
# Chain of Ubiquitin carboxyl-terminal hydrolase 1 (Homo sapiens) (O94782 whole entry, looked up): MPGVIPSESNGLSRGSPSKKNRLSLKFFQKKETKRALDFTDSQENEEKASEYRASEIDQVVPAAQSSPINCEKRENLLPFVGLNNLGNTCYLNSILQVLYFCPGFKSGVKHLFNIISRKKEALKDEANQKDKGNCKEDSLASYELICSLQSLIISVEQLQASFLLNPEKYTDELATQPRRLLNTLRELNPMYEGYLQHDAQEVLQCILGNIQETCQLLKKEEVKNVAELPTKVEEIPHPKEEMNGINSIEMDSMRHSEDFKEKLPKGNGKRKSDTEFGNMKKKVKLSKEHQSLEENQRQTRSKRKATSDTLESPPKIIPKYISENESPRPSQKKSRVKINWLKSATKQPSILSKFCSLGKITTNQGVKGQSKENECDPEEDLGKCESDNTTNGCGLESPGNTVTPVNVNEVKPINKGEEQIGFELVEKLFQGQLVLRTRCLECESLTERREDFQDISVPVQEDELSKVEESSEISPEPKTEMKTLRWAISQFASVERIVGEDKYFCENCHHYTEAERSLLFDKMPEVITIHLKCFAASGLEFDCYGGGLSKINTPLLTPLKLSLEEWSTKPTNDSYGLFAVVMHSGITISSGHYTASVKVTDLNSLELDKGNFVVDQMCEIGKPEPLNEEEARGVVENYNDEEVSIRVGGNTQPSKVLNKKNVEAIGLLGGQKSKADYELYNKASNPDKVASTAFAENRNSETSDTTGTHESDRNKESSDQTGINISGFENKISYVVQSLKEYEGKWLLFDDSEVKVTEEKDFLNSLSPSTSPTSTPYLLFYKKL
# Method in brief: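 USP1/UAF1 complex (1nM) preincubated with compound 15 min at room temperature, then Ub-Rho substrate (150nM final) added. Fluorescence read kinetically at 480/540 nm, 6 reads every 60 seconds. Buffer: 50mM HEPES pH 7.8, 0.5mM EDTA, 0.1 mg/ml BSA, 1mM TCEP, 0.01% Tween-20.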
# [11] = Primary qHTS for small molecule stabilizers of the endoplasmic reticulum resident proteome: Secreted ER Calcium Modulated Protein (SERCaMP) assay (AID 1508630); conditions: SH-SY5Y GLuc-SERCaMP (Gaussia luciferase released on ER calcium loss) secretion, thapsigargin, luminescence; series mostly up to 38.4 µM; also: % is scaled to controls: 0 for no effect and ±100 for the full control effect
# Method in brief: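 The SH-SY5Y reporter protocol was run at 3 concentrations up to 38.3 uM (primary) or 11 concentrations (follow-up): 16 h compound, 100 nM thapsigargin for 4 h, then extracellular luciferase luminescence.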
# [12] = AP1 Signaling Pathway (AID 357; active = well fitted curve in either direction with a large enough effect, not every such curve was filed as active; also: % is scaled to controls: 0 for no effect and ±100 for the full control effect); conditions: ME-180 AP-1-bla reporter, EGF-induced, beta-lactamase ratio, 5 h; at 7.69 µM (top of the series) unless noted
# Method in brief: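 ME-180 cells with beta-lactamase reporter under AP-1 response element, stimulated with EC50 EGF; compounds tested in titration series, 5 h at 37 °C. CCF4 substrate added 2.5 h at room temperature; 460/530 nm emission ratio gave %activity and AC50.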
# [13] = target: 3',5'-cyclic-AMP phosphodiesterase 4B (Homo sapiens) (UniProt Q07343); test: qHTS Assay for Inhibitors of PDE-IV (AID 607; active = well fitted activation curve with a large enough effect in the main read-out, with a control signal flat, not every such curve was filed as active; also: % of control where 0% means no effect); conditions: HEK293 ACTOne CNG channel cells, membrane potential fluorescence; series mostly up to 22.9 µM
# Chain of 3',5'-cyclic-AMP phosphodiesterase 4B (Homo sapiens) (Q07343 whole entry, looked up): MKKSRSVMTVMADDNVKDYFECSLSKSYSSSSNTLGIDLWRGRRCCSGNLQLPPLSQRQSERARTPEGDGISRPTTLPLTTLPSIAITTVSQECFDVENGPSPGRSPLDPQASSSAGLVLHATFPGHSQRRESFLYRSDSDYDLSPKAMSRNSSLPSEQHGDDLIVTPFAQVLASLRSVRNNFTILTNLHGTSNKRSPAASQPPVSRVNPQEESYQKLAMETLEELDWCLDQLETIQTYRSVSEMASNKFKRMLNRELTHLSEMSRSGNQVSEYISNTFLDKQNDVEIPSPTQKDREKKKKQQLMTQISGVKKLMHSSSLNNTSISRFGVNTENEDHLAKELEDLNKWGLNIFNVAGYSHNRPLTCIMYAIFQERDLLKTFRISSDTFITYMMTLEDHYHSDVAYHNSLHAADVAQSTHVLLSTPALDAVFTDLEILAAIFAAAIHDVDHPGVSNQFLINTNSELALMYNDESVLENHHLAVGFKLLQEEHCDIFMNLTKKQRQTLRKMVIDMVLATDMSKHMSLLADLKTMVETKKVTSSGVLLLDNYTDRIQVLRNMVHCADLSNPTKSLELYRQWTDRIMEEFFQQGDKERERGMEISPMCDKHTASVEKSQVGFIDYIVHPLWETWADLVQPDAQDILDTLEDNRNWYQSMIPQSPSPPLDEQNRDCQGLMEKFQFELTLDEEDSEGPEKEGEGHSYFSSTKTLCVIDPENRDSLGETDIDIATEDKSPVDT
# Method in brief: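 HEK293 ACTOne cells with CNG channel (1000/well), endogenous PDE4; membrane potential dye, compounds up to 22.9 uM final. Fluorescence Ex 535/Em 590; RO 20-1724 (100 uM final) as reference.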
# [14] = target: Cytochrome P450 1A2 (Homo sapiens) (UniProt P05177); test: p450-cyp1a2 (AID 410; calls by dose curve; also: potency is read from the fitted curve at half-maximal effect); conditions: recombinant CYP1A2, luciferin-ME demethylation, luminescence; series mostly up to 57 µM
# Chain of Cytochrome P450 1A2 (Homo sapiens) (P05177 whole entry, looked up): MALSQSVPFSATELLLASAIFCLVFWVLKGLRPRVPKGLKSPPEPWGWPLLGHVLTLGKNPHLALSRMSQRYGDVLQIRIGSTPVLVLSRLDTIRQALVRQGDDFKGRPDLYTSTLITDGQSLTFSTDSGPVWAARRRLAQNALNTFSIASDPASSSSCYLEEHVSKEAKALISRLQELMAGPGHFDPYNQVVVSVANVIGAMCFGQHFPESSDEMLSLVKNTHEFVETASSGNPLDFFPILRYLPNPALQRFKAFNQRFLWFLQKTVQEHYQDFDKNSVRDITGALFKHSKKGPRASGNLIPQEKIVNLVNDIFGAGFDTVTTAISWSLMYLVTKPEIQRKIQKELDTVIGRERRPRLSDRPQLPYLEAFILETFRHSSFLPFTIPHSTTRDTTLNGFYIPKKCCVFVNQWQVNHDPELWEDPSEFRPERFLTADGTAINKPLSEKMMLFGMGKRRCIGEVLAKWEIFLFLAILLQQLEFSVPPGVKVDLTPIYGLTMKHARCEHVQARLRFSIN
# Method in brief: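 Read-out is luminescence from luciferin produced by CYP1A2 demethylation of Luciferin-ME (100uM, at Km). Detection reagent stopped the 60 min NADPH-dependent reaction; signals were normalized to 57 uM furafylline.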
# [15] = target: Cytochrome P450 3A4 (Homo sapiens) (UniProt P08684); test: qHTS Assay for Inhibitors and Substrates of Cytochrome P450 3A4 (AID 884); conditions: recombinant CYP3A4, Luciferin-PPXE luminescence; series mostly up to 57.1 µM; also: potency is read from the fitted curve at half-maximal effect; nearly all actives have a fitted effect of over 50% in size
# Chain of Cytochrome P450 3A4 (Homo sapiens) (P08684 whole entry, looked up): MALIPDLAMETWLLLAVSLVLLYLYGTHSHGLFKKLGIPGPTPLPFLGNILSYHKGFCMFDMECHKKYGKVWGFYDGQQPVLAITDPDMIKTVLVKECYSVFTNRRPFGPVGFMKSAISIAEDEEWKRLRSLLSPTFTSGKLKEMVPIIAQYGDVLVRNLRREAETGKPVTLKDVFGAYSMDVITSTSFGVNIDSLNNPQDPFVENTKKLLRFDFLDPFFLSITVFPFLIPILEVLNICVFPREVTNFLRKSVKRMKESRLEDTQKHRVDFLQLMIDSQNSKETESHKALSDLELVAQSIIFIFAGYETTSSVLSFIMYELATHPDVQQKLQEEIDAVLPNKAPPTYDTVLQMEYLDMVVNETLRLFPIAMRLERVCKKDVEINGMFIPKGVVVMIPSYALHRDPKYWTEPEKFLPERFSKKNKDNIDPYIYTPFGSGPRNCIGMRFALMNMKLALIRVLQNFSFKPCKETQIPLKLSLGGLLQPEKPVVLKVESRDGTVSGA
# Method in brief: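 Luminescent readout of luciferin produced by CYP3A4 (20 nM) dealkylation of Luciferin-PPXE, 25 uM (its KM). NADPH-driven reaction ran 60 min at RT after 10 min compound preincubation; data scaled to 57 uM ketoconazole as 100% inhibition.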
# [16] = target: Cytochrome P450 3A4 (Homo sapiens) (UniProt P08684); test: qHTS Assay for Activators of Cytochrome P450 3A4 (AID 885); conditions: recombinant CYP3A4, Luciferin-PPXE luminescence, 60 min; series mostly up to 57.1 µM; also: nearly all actives have a fitted effect of over 65% in size
# Method in brief: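 Human CYP3A4 dealkylates Luciferin-PPXE to luciferin, which luciferase detection converts to light. Substrate was at its KM (25uM), buffer 200mM KPO4, reaction 60 min at RT.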
# [17] = target: Dual specificity protein kinase CLK4 (Homo sapiens) (UniProt Q9HAZ1); test: qHTS Assay for Inhibitors of CDC-like Kinase 4 (ADP-FP Assay) (AID 1795); conditions: Transcreener ADP fluorescence polarization; series mostly up to 50 µM; also: % is scaled to controls: 0 for no effect and ±100 for the full control effect; nearly all actives have a fitted effect of over 60% in size
# Method in brief: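 Recombinant human Clk4 (6.25 nM) phosphorylated RS repeat peptide (100 uM) with 1 uM ATP in Tris pH 7.5/MgCl2/EGTA/DTT/Triton buffer for one hour. ADP was quantified by Transcreener competitive fluorescence polarization against an ADP calibration curve.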
# [18] = target: Cytochrome P450 2C19 (Homo sapiens) (UniProt P33261); test: qHTS Assay for Inhibitors and Substrates of Cytochrome P450 2C19 (AID 899); conditions: recombinant CYP2C19, luciferin-H EGE luminescence; series mostly up to 57.1 µM; also: nearly all actives have a fitted effect of over 60% in size; also: potency is read from the fitted curve at half-maximal effect
# Chain of Cytochrome P450 2C19 (Homo sapiens) (P33261 whole entry, looked up): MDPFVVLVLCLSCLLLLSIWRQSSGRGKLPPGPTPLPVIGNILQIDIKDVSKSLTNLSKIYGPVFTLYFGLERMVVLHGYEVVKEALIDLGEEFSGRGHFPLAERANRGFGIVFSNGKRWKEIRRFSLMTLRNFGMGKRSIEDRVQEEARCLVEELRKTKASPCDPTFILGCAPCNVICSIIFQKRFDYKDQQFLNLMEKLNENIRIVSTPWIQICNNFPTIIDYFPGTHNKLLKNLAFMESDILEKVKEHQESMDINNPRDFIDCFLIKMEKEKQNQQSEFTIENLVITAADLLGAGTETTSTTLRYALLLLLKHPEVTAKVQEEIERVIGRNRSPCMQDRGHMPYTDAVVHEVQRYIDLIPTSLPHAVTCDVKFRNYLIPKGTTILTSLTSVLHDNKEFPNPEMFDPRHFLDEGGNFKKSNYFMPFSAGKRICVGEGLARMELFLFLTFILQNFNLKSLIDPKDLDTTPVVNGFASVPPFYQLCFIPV
# Method in brief: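 NADPH-dependent conversion of Luciferin-H EGE (10uM, at KM) by 5nM enzyme in 50mM KPO4, 60 min at 37C following 10 min compound preincubation. Stopped with luciferin detection buffer; luminescence read after 20 min.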
# [19] = measured here: cell count channel max response
# [20] = measured here: lipid channel max response
SMILES,Potency [1],"activity change, negative = inhibition [2]","activity, negative = inhibition [3]",Potency [4],Potency [5],outcome [6],"activity change, negative = inhibition [7]","max response [7, 19] [%]","max response [7, 20] [%]",Potency [8],Potency [9],Potency [10],Potency [11],"activity change, negative = inhibition [12]",Potency [13],Potency [14],Potency [15],Potency [16],Potency [17],Potency [18]
COc1cccc(Nc2ncc3ncc(=O)n(CCc4ccccc4)c3n2)c1,> 11.4 µM (inactive),4.6% (inactive),-3.68% (inactive),> 9.22 µM (inactive),> 46 µM (inactive),inactive,-5.96% (inactive),-10.9,-19.1,0.1 µM (active),0.282 µM (active),inactive,inactive,,,,,,,
Cc1cnc(CNc2ccnc(-c3ccccc3CN(C)C)n2)cn1,> 11.4 µM (inactive),-5.1% (inactive),12.3% (inactive),> 46 µM (inactive),> 46 µM (inactive),inactive,5.8% (inactive),23.9,27.5,inactive,inactive,inactive,inactive,10.8% (inactive),inactive,,,,,
CN(C)C(=O)c1ccc(-c2cncnc2NCCc2cnc[nH]2)cc1,> 11.4 µM (inactive),18.2% (inactive),-26.8% (inactive),> 46 µM (inactive),,inactive,3.4% (inactive),29.1,30.3,inactive,,inactive,inactive,-9.74% (inactive),inactive,12.6 µM (active),6.31 µM (active),inactive,inactive,
CS(=O)(=O)Nc1cccc(-c2ccc3ncnc(NC4CC4)c3c2)c1,,-15.5% (inactive),-20.6% (inactive),> 46 µM (inactive),> 46 µM (inactive),inactive,-3.87% (inactive),-8.29,-10.1,6.31 µM (active),5.01 µM (active),inactive,inactive,-14.5% (inactive),inactive,0.631 µM (active),6.31 µM (active),inactive,,inactive
Cc1cnc(CNc2cc(-c3cccc(NS(C)(=O)=O)c3)ncn2)cn1,> 11.4 µM (inactive),-0.447% (inactive),-0.385% (inactive),> 46 µM (inactive),> 46 µM (inactive),inactive,5.3% (inactive),37.3,40.2,25.1 µM (active),15.8 µM (active),inactive,inactive,20.7% (inactive),inactive,,,,,
Cc1ccccc1-c1cc(Nc2ccccc2)ncn1,> 11.4 µM (inactive),1.39% (inactive),4.11% (inactive),> 46 µM (inactive),> 46 µM (inactive),inactive,4.64% (inactive),30.6,31.4,inactive,,inactive,inactive,-4.93% (inactive),,3.98 µM (active),,,inactive,3.16 µM (active)
